Screens as filed in PubChem.
Pf growth 48h – Primary qHTS for delayed death inhibitors of the malarial parasite plastid, 48 hour incubation; actives 5.9% (n = 310,000); Potency, µM (top dose mostly 28.7 µM), without a hit: at the top dose activity change, negative = inhibition, actives largely listed as inhibitors; P. falciparum luciferase growth in erythrocytes, 48 h; AID 504832, 2011
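Erythrocytes infected with P. falciparum carrying an integrated firefly luciferase reporter (2% hematocrit, 0.1% parasitemia final) were exposed to compounds in RPMI 1640 with 0.5% Albumax at 37 C, 5% CO2. Growth inhibition was scored as reduced luminescence.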
VACV mCherry inh – qHTS for Stage-Specific Inhibitors of Vaccinia Orthopoxvirus: mCherry Reporter Primary qHTS | Potency, µM (doses to about 36.5 µM), inactives show at the top dose activity change, negative = inhibition, hits mostly inhibitors | Vaccinia virus mCherry reporter infection, fluorescence | actives 0.63% (n = 310,000); calls by dose curve; tested in A549 cells; note: nearly all actives have a fitted effect of over 35% in size
Vaccinia Venus – qHTS for Stage-Specific Inhibitors of Vaccinia Orthopoxvirus: Venus Reporter Primary qHTS; Vaccinia virus Venus reporter expression, fluorescence; Potency, µM (titrated, usually from 36.5 µM), for inactives: top-dose activity change, negative = inhibition, hits mostly inhibitors; actives 0.46% (n = 330,000); AID 720580, 2013; calls by dose curve; tested in A549 cells; note: nearly all actives have a fitted effect of over 30% in size
AMA1-RON2 inh – qHTS for Inhibitors of AMA1-RON; Towards Development of Antimalarial Drug Lead: Primary Screen | Plasmodium falciparum AMA1 (3D7) - RON2 peptide interaction | AlphaScreen AMA1-biotinylated RON2 peptide binding | Potency, µM (top dose mostly 58.2 µM), for inactives: at the top dose activity change, negative = inhibition, hits mostly inhibitors | actives 0.2% (n = 360,000);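 note: 0% = vehicle wells and -100% = peptide control; nearly all actives have a fitted effect of over 45% in size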
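AMA1 (3D7) with his tag at 25 nM final met compounds first, then biotinylated RON2 peptide at 25 nM; detection used donor plus acceptor beads, 10 µg/mL apiece, read by AlphaScreen after 30 min at room temperature.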
Pf growth 96h – Primary qHTS for delayed death inhibitors of the malarial parasite plastid, 96 hour incubation; P. falciparum luciferase reporter growth, 96 h; Potency, µM (doses to about 28.7 µM), inactives show at the highest dose activity change, negative = inhibition, hits mostly inhibitors; actives 6.9% (n = 320,000); AID 504834, 2011
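Cell-based qHTS: luciferase-tagged P. falciparum in erythrocytes (2% hematocrit, 0.05% parasitemia final) incubated with compounds for 96 hours, 37 C, 5% CO2; luciferase detection reagent then added and luminescence measured.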
Starred values were filed as active, the others as inactive; i = inactive; ? = inconclusive; nt = no result shown; [ ] = remark or other dose. A selection: hits, their analogues and other compounds. The true share with any hit is near 8.7%. Unless noted, calls come from the whole dose curve; as a rule, active = well fitted curve in the direction sought with a large enough effect; inconclusive = small, poorly fitted or top-dose-only effect, or another doubt; inactive = no such curve, though single readings can be large; an effect the other way counts as inactive or inconclusive. Unless noted, % is set by controls: 0 for no effect and ±100 for the full control effect; potency is the fitted concentration of half-maximal effect.

SMILES	Pf growth 48h	VACV mCherry inh	Vaccinia Venus	AMA1-RON2 inh	Pf growth 96h
C/C(=N\N1CCCCCC1)c1c(O)n(C2CCCCC2)c(=O)[nH]c1=O	?	-2%[7.34 µM]	-8%[7.34 µM]	-12%	13µM*
Cc1nn(Cc2ccc(Cl)cc2)c(C)c1NC(=O)CSc1n[nH]c(C)c1[N+](=O)[O-]	-12%	-3%	-17%	7%	13µM*
COc1cc2c(cc1OC)C(C)N(C(=O)c1sccc1C)CC2 (stereo not given)	-3%	nt	nt	-2%	?
C[C@@]12C(=O)N(CCc3c[nH]c4ccccc34)CC(=O)N1[C@H]1c3ccccc3OC[C@@H]1[C@@H]2c1ccccc1	12µM*	-21%	-26%	-22%	6.6µM*
Cc1oc(-c2ccccc2F)nc1CS(=O)(=O)CC(=O)NCCc1ccc(Cl)cc1	nt	-6%	-7%	nt	nt
CCOC(=O)C1CCCN(S(=O)(=O)c2cc(Br)cc3c2N(C(=O)C2CC2)CC3)C1 (stereo not given)	3.3µM*	-28%	-21%	0%	36%
O=C(Oc1cccc(C(=S)N2CCCCC2)c1)c1ccccc1	25%	-19%	0%	-6%	7.4µM*
CCc1cccc(NC(=O)Cn2nc(C)c3sc4ccccc4c3c2=O)c1	nt	-9%	-1%	nt	nt
CN(CC(=O)Nc1cc(S(=O)(=O)N2CCCCCC2)ccc1Cl)Cc1ccc2c(c1)OCO2	12µM*	nt	nt	4%	?
CCOC(=O)c1c(C)[nH]c(C)c1S(=O)(=O)N1CCC(C(=O)Nc2ccccn2)CC1	nt	-5%	-7%	nt	nt
COc1ccc(C(=O)N2CC3(CC(c4cccc(NC(=O)COc5ccc(Cl)cc5)c4)=NO3)C[C@@H]2C(N)=O)cc1 (stereo not given in full)	10µM*	i	-22%	-2%	12µM*
C1=C(c2ccc3c(c2)CN(Cc2cccn2-c2ncccn2)CCO3)Cc2ccccc21	nt	-11%	-5%	nt	nt
Cc1cccc(NC(=O)C2CCCN(S(=O)(=O)c3cccc4nsnc34)C2)c1 (stereo not given)	nt	-13%	-17%	0%	8.3µM*
CN(C)C(/C=C/Nc1ccc(O)cc1)=C(C#N)C#N	?	7%	2%	25%	9.3µM*
COc1ccc(N2CCN(C(=O)c3cnn(-c4ccc(F)cc4)c3-n3cccc3)CC2)cc1	nt	-9%	-2%	nt	nt
Cc1ccc(N2Cc3ccccc3C2=O)cc1	-14%	nt	nt	2%	47%
CCNc1nc(NC(C)(C)C)nc(N2CCCC2)n1	1.5µM*	-13%	-26%	6%	-26%
CCc1ccc(N2CC(c3nc4ccccc4n3Cc3ccccc3C)CC2=O)cc1 (stereo not given)	nt	-17%	-17%	nt	nt
CCOC(=O)Cn1c(=O)n(-c2ccccc2OC)c2nc(-c3ccc(C(C)C)cc3)nc(C(N)=O)c21	nt	-21%	-18%	nt	nt
Cc1ccc(N(CC(=O)N2CC(=O)Nc3ccccc32)S(=O)(=O)c2ccc3c(c2)OCCO3)cc1	12µM*	nt	nt	0%	?
COc1ccc(C)cc1N(C(=O)c1ccccc1)c1nc2ccccc2s1	12µM*	i	-11%	-15%	13µM*
CCOc1cc(N2CCOCC2)c(OCC)cc1NC(=O)COc1cccc(CC)c1	10µM*	nt	nt	-5%	?
O=C1C=C2C=C[C@@H]3C[C@@]2(O1)[C@H]1CCCCN31	nt	?	14µM*	nt	nt
CC(=O)Oc1ccc(N(C(C)=O)S(=O)(=O)c2ccc(C)cc2C)c2ccccc12	8.3µM*	nt	nt	-3%	2.6µM*
Cc1cccc(CCNC(=O)c2c[nH]c3ccc(S(=O)(=O)Nc4ccccc4F)cc3c2=O)c1	nt	-6%	-4%	nt	nt
SMILES	Pf growth 48h	VACV mCherry inh	Vaccinia Venus	AMA1-RON2 inh	Pf growth 96h
Cc1cccc(C(=O)Nc2cccc(C(=O)OCc3cc(=O)n4ccsc4n3)c2)c1	nt	-11%	-14%	nt	nt
O=[N+]([O-])c1cccc(/C=N/Nc2nc(C(Cl)(Cl)Cl)nc3ccccc23)c1	1µM*	-18%	-4%	6%	?
CCCc1nnc(NC(=O)Cc2coc3cc(C)cc(C)c23)s1	nt	-2%	-5%	nt	nt
CC(=O)c1cccc(NC(=O)C(C)OC(=O)c2ccc(-n3cnnn3)cc2)c1 (stereo not given)	10µM*	-16%	-11%	11%	12µM*
COc1ccc(-c2nnc(SCc3c(C)noc3C)n2N)cc1OC	?	-11%	-5%	0%	12µM*
COc1ccc(CC(=O)N2CC(=O)Nc3ccc(F)cc3C2c2ccccc2)cc1 (stereo not given)	nt	-7%	-10%	nt	nt
O=C(C1CC1)N1CCc2cc(Br)cc(S(=O)(=O)NC3CCCCC3)c21	4.7µM*	nt	nt	-11%	?
Cc1nnc(N2CCN(C(=O)NC(C)C)CC2)c2nn(-c3ccccc3)c(C)c12	nt	-9%	3%	nt	nt
COc1cc(OC)c2ccc(=O)oc2c1C(CC(=O)N1CCOCC1)c1ccc(N(C)C)cc1 (stereo not given)	?	i	-5%	-4%	?
CC(C)(C)OC(=O)N1CCN(c2ccc(NC(=O)c3ccco3)cc2)CC1	7.4µM*	-9%	-9%	-11%	2%
COC(=O)C1=C(C)NC2=C(C(=O)CC(C)(C)C2)C1c1ccccn1 (stereo not given)	-4%	-10%	-12%	4%	9.3µM*
CCOc1c(Cl)cc(CNc2nnnn2C)cc1OC	5.9µM*	i	-11%	-3%	0%
Cc1onc(-c2ccccc2Cl)c1C(=O)OCN1C(=O)c2ccccc2C1=O	12%	nt	-13%	9%	13µM*
CCc1ccc(CNC(=O)c2cc3ccccn3n2)cc1	nt	-8%	-7%	nt	nt
COc1ccc(-c2ncncc2-c2ccc(Cl)cc2)c(O)c1	8.3µM*	-15%	7%	-1%	7.4µM*
CCc1c(C)c(C#N)c2nc3ccccc3n2c1NCCN(C)C	9.3µM*	nt	nt	9%	-11%
